The list is not random: actives were taken first. Their share in the collection is about 21%.
IL1B secr inh: qHTS for Inhibitors of Inflammasome Signaling: IL-1-beta AlphaLISA Primary Screen; THP-1 LPS/ATP IL-1B secretion, AlphaLISA, 16 h; stronger effect = lower value; activity change, % at 57.5 µM; hit rate 4.7% among 360,000; in the data active means activity change below about -50%; inconclusive means mostly about -30% to -49%
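Secreted IL-1B measured by AlphaLISA bead assay after 16 h compound exposure of THP-1 cells; compounds (final up to 57.5 uM) added 1 h before LPS (250 ng/mL) and ATP (1.25 mM) stimulation; lower signal means less secretion.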
D3 ag: qHTS of D3 Dopamine Receptor Agonist: qHTS. D3R DiscoveRx beta-arrestin cells, luminescence, 90 min. max activation, %. hit rate 0.58% among 410,000. AID 652048, 2013; in the data active means max activation above about 30%
Target sequence (P35462 whole entry, looked up): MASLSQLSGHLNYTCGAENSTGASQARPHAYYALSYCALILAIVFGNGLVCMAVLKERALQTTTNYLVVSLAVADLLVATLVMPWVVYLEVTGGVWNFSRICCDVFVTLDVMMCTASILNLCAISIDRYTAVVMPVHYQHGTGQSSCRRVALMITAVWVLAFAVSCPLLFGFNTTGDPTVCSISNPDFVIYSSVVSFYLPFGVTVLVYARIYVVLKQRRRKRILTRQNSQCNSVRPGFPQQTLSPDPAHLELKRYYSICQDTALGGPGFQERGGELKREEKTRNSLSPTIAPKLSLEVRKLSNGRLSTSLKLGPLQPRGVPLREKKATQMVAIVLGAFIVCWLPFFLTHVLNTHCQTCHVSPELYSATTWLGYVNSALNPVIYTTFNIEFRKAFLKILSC
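Agonist-mode cell screen: cells plated at 1500/well and incubated overnight at 37 °C, then exposed to library compounds for 90 min at 37 °C. Detection reagent was added for 30–60 min at room temperature, and luminescence was read.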
DRD3 antagonist: qHTS of D3 Dopamine Receptor Antagonist: qHTS; D(3) dopamine receptor (Homo sapiens), P35462; max response, negative = inhibition, %; D3R cells, DiscoveRx beta-arrestin luminescence, antagonist mode; stronger effect = lower value; hit rate 2.5% among 360,000; in the data active means max response below about -50%; inconclusive means no clear call, values can overlap the other calls
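Cells expressing the human receptor were seeded at 1500 cells/well, incubated overnight at 37 degrees C in 5% CO2, then exposed to library compounds with dopamine controls for 90 minutes at 37 degrees C before luminescent detection.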
ClpP mod: qHTS Assay for Activators of ClpP | hit rate 1.9% among 340,000 | ATP-dependent Clp protease proteolytic subunit (Bacillus subtilis (strain 168)), P80244 | purified B. subtilis ClpP, FRET peptide cleavage, 20 min | Potency, µM (highest dose often 57.5 µM); active means well fitted falling curve with a large enough effect; inconclusive means small, poorly fitted or top-dose-only effect; inactive means no such curve, though single readings can be large or run the other way; further: the source files actives as falling curves though it sought activators and does not explain the sign; nearly all actives have a fitted effect of over 65% in size
Target sequence (P80244 whole entry, looked up): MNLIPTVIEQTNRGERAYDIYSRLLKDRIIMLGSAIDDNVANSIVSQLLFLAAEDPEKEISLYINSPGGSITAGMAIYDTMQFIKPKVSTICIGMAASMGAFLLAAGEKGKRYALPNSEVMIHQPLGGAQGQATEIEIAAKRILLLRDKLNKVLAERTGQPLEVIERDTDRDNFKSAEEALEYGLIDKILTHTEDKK
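ClpP 10 microg/mL final, pH 8 Tris/KCl buffer with BSA, glycerol, Tween-20; compound pinned in; FRET-FV substrate; RT 20 min; Ex320/Em430; ΔFRET vs ADEP 5.8 microM, DMSO, no enzyme.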
TDP1 cell CPT: qHTS for Inhibitors of human tyrosyl-DNA phosphodiesterase 1 (TDP1): qHTS in cells in presence of CPT; chicken DT40 Tdp1-/-;hTDP1 cells + 20 nM CPT, ATP luminescence, 48 h; Potency, µM (series often up to 46.2 µM), most hits filed as inhibitors; hit rate 12% among 420,000; AID 686979, 2013; further: nearly all actives have a fitted effect of over 55% in size
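Chicken DT40 Tdp1-/- cells complemented with human TDP1, 400 cells/well, exposed to compounds plus 20 nM camptothecin for at least 48 h at 37 C; viability read as ATP content by CellTiter-Glo luminescence.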
TDP1 cell noCPT: qHTS for Inhibitors of human tyrosyl-DNA phosphodiesterase 1 (TDP1): qHTS in cells in absence of CPT; DT40 Tdp1-/- hTDP1 cells, no CPT, ATP luminescence, 48 h; Potency, µM (highest dose often 46.2 µM), usual class: inhibitors; hit rate 15% among 420,000; AID 686978, 2013; further: nearly all actives have a fitted effect of over 55% in size
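Chicken DT40 Tdp1-/- cells complemented with human TDP1, screened without camptothecin (DMSO vehicle only), 400 cells/well. Compounds pin-transferred, cells incubated at 37 °C for at least 48 hr. Growth read as ATP-dependent luminescence (CellTiter-Glo, 30 min at RT).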
Of the large screens only hits and unclear results are named; the others gave an inactive call. Unless noted, the call rests on the fitted dose curve; in most records, active means well fitted inhibition curve with a large enough effect; inconclusive means small, poorly fitted or top-dose-only effect; inactive means flat fitted curve, though single readings scatter.

CCCCC1=CC2=CC(=O)C(C)(OC(=O)CC)C(=O)C2=CN1Cc1ccc(OC)cc1 (stereo not drawn)	TDP1 cell CPT 25.9µM, TDP1 cell noCPT 13µM
CCc1ccc(-n2c(C)nnc2SCc2nc(-c3ccc(OC)cc3)no2)cc1	TDP1 cell CPT inconclusive, TDP1 cell noCPT inconclusive (no result: IL1B secr inh, DRD3 antagonist)
Cc1ccc(C(C(=O)NC(C)(C)C)N(Cc2cccnc2)C(=O)C(=O)NC2CCCCC2)o1 (stereo not drawn)	none (no result: ClpP mod)
CCN1C(=O)/C(=C/C=C2/Sc3ccc4ccccc4c3N2CCO)SC1=S	TDP1 cell CPT inconclusive, TDP1 cell noCPT inconclusive
Cc1ccc(NC(=O)CSc2nc3ccccc3c3nc(CCc4c(C)n[nH]c4C)nn23)c(C)c1	none (no result: IL1B secr inh, DRD3 antagonist)
Cc1nn2c(C)c(C(=O)NCCc3ccccc3)cnc2c1-c1ccccc1	TDP1 cell CPT inconclusive, TDP1 cell noCPT inconclusive (no result: IL1B secr inh, DRD3 antagonist)
COc1cc(NC2c3ccccc3C(=O)N2Cc2ccc3c(c2)OCO3)cc(OC)c1OC (stereo not drawn)	TDP1 cell noCPT inconclusive
CCOc1ccc(/C=C2\CCc3ccccc3C2=O)cc1	DRD3 antagonist inconclusive, TDP1 cell noCPT inconclusive (no result: ClpP mod)
CCN(Cc1ccncc1)Cc1ccc2c(c1)CN(C(=O)c1ccc(OC)cc1)CCO2	none (no result: IL1B secr inh, D3 ag, DRD3 antagonist, ClpP mod)
Clc1cccc(CNc2ccn3nc(-c4ccc(OCCN5CCOCC5)cc4)cc3n2)c1	TDP1 cell CPT 8.2µM, TDP1 cell noCPT 11.6µM
Cc1cc(C)c(NC(=O)CN(C)S(=O)(=O)c2ccc3c(c2)n(C)c(=O)c(=O)n3C)c(C)c1	TDP1 cell CPT inconclusive
Cc1ccc2c(=O)[nH]c(Nc3nc(C)cc(-c4ccccc4)n3)nc2c1	TDP1 cell CPT 10µM, TDP1 cell noCPT 12µM
Cc1ccc(Nc2ncnc3onc(C)c23)cc1Cl	TDP1 cell CPT inconclusive, TDP1 cell noCPT inconclusive (no result: IL1B secr inh, DRD3 antagonist)
Cc1ccc(S(=O)(=O)c2nc(S(C)(=O)=O)sc2N2CCCCC2C)cc1 (stereo not drawn)	IL1B secr inh -83, TDP1 cell CPT inconclusive, TDP1 cell noCPT inconclusive
COc1cccc(Nc2nc(C(N)Cc3ccc(Cl)cc3)cs2)n1 (stereo not drawn)	IL1B secr inh -67, TDP1 cell CPT 6.5µM, TDP1 cell noCPT 6.5µM
COc1ccc(NC(=O)C2(S(=O)(=O)c3ccc(C)cc3)CC2)cc1	none (no result: ClpP mod)
COc1cc(OC)cc(C(=O)N[C@H](C(=O)NCc2ccco2)C(C)C)c1	TDP1 cell CPT 29µM, TDP1 cell noCPT 15µM (no result: ClpP mod)
Cc1onc(-c2c(Cl)cccc2Cl)c1C(=O)c1c[nH]c(C(=O)NCCCN2CCOCC2)c1	DRD3 antagonist -54
CCOc1ccccc1CN1CCC(n2nccc2NC(=O)CCCc2ccccc2)CC1	IL1B secr inh inconclusive, TDP1 cell CPT inconclusive, TDP1 cell noCPT 18µM
CC(=O)Nc1ccc(CNc2nc3cc(-c4cccc(C(F)(F)F)c4)sc3c(=O)n2C)cc1	TDP1 cell CPT 23.1µM, TDP1 cell noCPT 20.6µM
Cc1nc(Nc2nc(CSc3ccc(Cl)cc3)cc(=O)[nH]2)nc2ccccc12	TDP1 cell noCPT inconclusive
O=C(NCc1ccccc1)c1ccc(NC(=O)N2CCSc3ncccc32)cc1	ClpP mod 32µM (no result: IL1B secr inh, DRD3 antagonist)
NNC(=O)c1oc2nc(-c3ccco3)cc(-c3ccco3)c2c1N	IL1B secr inh -53, TDP1 cell CPT inconclusive, TDP1 cell noCPT inconclusive
CCNC(=O)C1(C)CCN(C(=O)c2ccc3snnc3c2)C1 (stereo not drawn)	none
Cc1ccc(NC(=O)CNC(=O)Cn2c(C)cc3ccccc3c2=O)cc1F	none (no result: IL1B secr inh, DRD3 antagonist)
Oc1ccc(C2CNCc3sccc32)cc1O (stereo not drawn)	TDP1 cell CPT 15µM, TDP1 cell noCPT 21µM
Cc1cccc2sc(NNC(=O)c3ccc(S(=O)(=O)N4CC(C)CC(C)C4)cc3)nc12 (stereo not drawn)	TDP1 cell CPT 13µM, TDP1 cell noCPT 7.3µM
CC(=O)Nc1ccc(C(=O)OCC(=O)Nc2ccc(N3CCOCC3)cc2)cc1	none
CCOc1ccc(NC(=O)CCN2CCN(c3ccccc3)CC2)cc1	DRD3 antagonist -52

Screening results as filed in PubChem.
